PubChem BioAssay AID1159580 (chemical genetic matrix, 2015)
Values joined by “and” are separate entries in the source; they are usually repeats but may differ in a detail not shown here. Equal values may be shown once. Hit rate of the full screen: of about 5,500 compounds, about 2,000 (36%) were called active. Another 18% or so got no clear call; they are omitted. Rule as the data show it: active = normalized growth mostly below about 0.91 (no sharp cut-off); inconclusive = no clear call, values can overlap the other calls; inactive = mostly above about 0.92. The list shows a part of the results. Some structures have more than one record in an assay (separate samples or runs), and their calls can disagree.

Assay: chemical genetic growth profiling, strain panel (AID 1159580);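 also: tested at 20 µM; growth read once vehicle control cultures reached saturation at 30 °C; 1 = growth at the plate median or of vehicle wells; lower values mean less growth of the strain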
Settings: S. cerevisiae deletion strains, growth OD

Measured: normalized growth

O=C1c2c(O)ccc(O)c2C(=O)c2c(NCCNCCO)ccc(NCCNCCO)c21
1.03 (inactive) and 0.713 (active): locus YHR030C, strain SLT2, stronger effect = lower value
0.916 (inactive) and 0.755 (active): locus YJL095W, strain BCK1, stronger effect = lower value
active: locus YAL021C, strain ccr4, stronger effect = lower value 0.499 | locus YAL026C, strain drs2, stronger effect = lower value 0.363 | locus YAL030W, strain snc1, stronger effect = lower value 0.839 | locus YBL061C, strain skt5, stronger effect = lower value 0.81 | locus YBR009C, strain hhf1, stronger effect = lower value 0.831 | locus YBR023C, strain chs3, stronger effect = lower value 0.868 | locus YBR231C, strain swc5, stronger effect = lower value 0.84 | locus YBR279W, strain paf1, stronger effect = lower value 0.669 | locus YCL011C, strain gbp2, stronger effect = lower value 0.894 | locus YCL016C, strain dcc1, stronger effect = lower value 0.385 | locus YCL061C, strain MRC1, stronger effect = lower value 0.868 | locus YCR088W, strain abp1, stronger effect = lower value 0.828 | locus YDL005C, strain med2, stronger effect = lower value 1.12 [resistant] | locus YDL192W, strain arf1, stronger effect = lower value 0.889 | locus YDR069C, strain doa4, stronger effect = lower value 0.684 | locus YDR137W, strain rgp1, stronger effect = lower value 0.572 | locus YDR159W, strain sac3, stronger effect = lower value 0.788 | locus YDR195W, strain ref2 0.764 | locus YDR297W, strain sur2, stronger effect = lower value 0.885 | locus YDR335W, strain msn5, stronger effect = lower value 0.821 | locus YDR388W, stronger effect = lower value 0.892 | locus YDR392W, strain spt3, stronger effect = lower value 1.28 [resistant] | locus YEL003W, strain gim4, stronger effect = lower value 0.878 | locus YEL037C, strain rad23, stronger effect = lower value 0.818 | locus YEL061C, strain CIN8 (second series), stronger effect = lower value 0.896 | locus YER015W, strain faa2, stronger effect = lower value 0.865 | locus YER016W, strain bim1, stronger effect = lower value 0.793 | locus YER111C, strain swi4, stronger effect = lower value 0.397 | locus YFR010W, strain ubp6, stronger effect = lower value 0.564 | locus YGL167C, strain pmr1, stronger effect = lower value 0.619 | locus YGL173C, strain kem1, stronger effect = lower value 0.57 | locus YGL240W, strain doc1, stronger effect = lower value 0.696 | locus YGL253W, strain hxk2, stronger effect = lower value 0.738 | locus YHR027C, strain rpn1, stronger effect = lower value 0.756 | locus YHR142W, strain chs7, stronger effect = lower value 0.582 | locus YJL092W, strain hpr5, stronger effect = lower value 0.609 | locus YJL095W, strain BCK1 (second series), stronger effect = lower value 0.482 | locus YJL115W, strain asf1, stronger effect = lower value 0.321 | locus YJL129C, strain trk1, stronger effect = lower value 0.306 | locus YJL164C, strain tpk1, stronger effect = lower value 0.735 | locus YJL166W, strain qcr8, stronger effect = lower value 0.858 | locus YJR043C, strain POL32, stronger effect = lower value 0.779 | locus YKL068W, stronger effect = lower value 1.06 [resistant] | locus YKL160W, strain elf1, stronger effect = lower value 0.858 | locus YKR001C, strain vps1, stronger effect = lower value 0.74 | locus YLL001W, strain dnm1, stronger effect = lower value 0.727 | locus YLL026W, stronger effect = lower value 0.914 | locus YLR027C, strain aat2, stronger effect = lower value 0.855 | locus YLR113W, strain HOG1, stronger effect = lower value 0.828 | locus YLR221C, strain rsa3, stronger effect = lower value 0.865 | locus YLR262C, strain YPT6 (second series), stronger effect = lower value 0.443 | locus YLR268W, strain sec22, stronger effect = lower value 0.857 | locus YLR320W, strain mms22, stronger effect = lower value 0.248 | locus YLR342W, strain FKS1, stronger effect = lower value 0.83 | locus YLR370C, strain arc18, stronger effect = lower value 0.28 | locus YLR384C, strain iki3, stronger effect = lower value 0.745 | locus YML032C, strain rad52, stronger effect = lower value 0.19 | locus YML120C, strain ndi1, stronger effect = lower value 0.878 | locus YMR058W, strain fet3, stronger effect = lower value 0.396 | locus YMR078C, strain ctf18, stronger effect = lower value 0.429 | locus YMR231W, strain pep5, stronger effect = lower value 0.174 | locus YMR307W, strain GAS1, stronger effect = lower value 0.562 and 0.648 | locus YNL071W, strain lat1, stronger effect = lower value 1.12 [resistant] | locus YNL183C, strain NPR1, stronger effect = lower value 0.815 | locus YNL209W, strain ssb2, stronger effect = lower value 0.825 | locus YNL224C, strain SQS1, stronger effect = lower value 1.08 [resistant] | locus YNL248C, strain rpa49, stronger effect = lower value 0.678 | locus YNL250W, strain rad50, stronger effect = lower value 0.181 | locus YNR049C, strain mso1, stronger effect = lower value 0.912 | locus YNR052C, strain pop2, stronger effect = lower value 0.69 | locus YOL006C, strain TOP1, stronger effect = lower value 0.424 | locus YOR001W, strain rrp6, stronger effect = lower value 0.681 | locus YOR070C, strain gyp1, stronger effect = lower value 0.734 | locus YOR080W, strain dia2, stronger effect = lower value 0.447 | locus YOR083W, strain WHI5, stronger effect = lower value 0.726 | locus YOR106W, strain vam3, stronger effect = lower value 0.363 | locus YOR184W, strain ser1, stronger effect = lower value 0.802 | locus YOR270C, strain vph1, stronger effect = lower value 0.327 | locus YOR290C, strain snf2, stronger effect = lower value 0.653 | locus YPL051W, strain arl3, stronger effect = lower value 0.869 | locus YPL055C, strain LGE1, stronger effect = lower value 0.868
inactive: locus YAL040C, strain CLN3, stronger effect = lower value 1.06 | locus YBR021W, strain FUR4, stronger effect = lower value 0.941 | locus YBR171W, strain sec66, stronger effect = lower value 0.911 | locus YBR229C, strain ROT2, stronger effect = lower value 1.03 | locus YCL029C, strain bik1, stronger effect = lower value 1.01 | locus YCL061C, strain MRC1 (second series), stronger effect = lower value 0.983 | locus YCL069W, strain vba3, stronger effect = lower value 0.946 | locus YDL035C, strain GPR1, stronger effect = lower value 0.976 | locus YDL040C, strain nat1, stronger effect = lower value 1.03 | locus YDL074C, strain BRE1, stronger effect = lower value 0.897 | locus YDL101C, strain DUN1, stronger effect = lower value 1.01 | locus YDL134C, strain PPH21, stronger effect = lower value 0.977 | locus YDL185W, strain tfp1, stronger effect = lower value 0.943 | locus YDR001C, strain nth1, stronger effect = lower value 1.01 | locus YDR101C, strain arx1, stronger effect = lower value 1.04 | locus YDR150W, strain NUM1, stronger effect = lower value 0.993 | locus YDR162C, strain NBP2, stronger effect = lower value 0.921 | locus YDR318W, strain mcm21, stronger effect = lower value 0.982 | locus YDR334W, strain swr1, stronger effect = lower value 0.981 | locus YDR363W, strain ESC2, stronger effect = lower value 0.919 | locus YDR502C, strain sam2, stronger effect = lower value 0.983 | locus YEL061C, strain CIN8, stronger effect = lower value 1.02 | locus YER002W, strain NOP16, stronger effect = lower value 1.05 | locus YER110C, stronger effect = lower value 1.07 | locus YER155C, strain BEM2 (second series), stronger effect = lower value 0.965 | locus YER155C, strain BEM2, stronger effect = lower value 1.04 | locus YER167W, strain BCK2, stronger effect = lower value 0.96 | locus YGL078C, strain dbp3, stronger effect = lower value 0.942 | locus YGL086W, strain mad1, stronger effect = lower value 1.01 | locus YGL227W, strain vid30, stronger effect = lower value 1.08 | locus YGL248W, strain PDE1, stronger effect = lower value 1.02 | locus YGR078C, strain PAC10, stronger effect = lower value 1.01 and 1.07 | locus YGR135W, strain pre9, stronger effect = lower value 0.942 | locus YGR252W, strain gcn5, stronger effect = lower value 0.924 | locus YHR013C, strain ard1, stronger effect = lower value 0.878 | locus YHR079C, strain IRE1 (second series), stronger effect = lower value 1 | locus YHR079C, strain IRE1, stronger effect = lower value 0.951 | locus YHR094C, strain hxt1, stronger effect = lower value 1.05 | locus YHR129C, strain ARP1, stronger effect = lower value 1.02 | locus YHR200W, strain rpn10, stronger effect = lower value 0.985 | locus YIL066C, strain RNR3, stronger effect = lower value 0.992 | locus YIL073C, strain SPO22, stronger effect = lower value 0.917 | locus YIL125W, strain kgd1, stronger effect = lower value 0.986 | locus YIR030C, strain dcg1, stronger effect = lower value 1.02 | locus YJL134W, strain LCB3, stronger effect = lower value 1.04 | locus YJL154C, strain vps35, stronger effect = lower value 1.05 | locus YJL168C, strain set2, stronger effect = lower value 1.05 | locus YJL187C, strain SWE1 (second series), stronger effect = lower value 0.968 | locus YJL187C, strain SWE1, stronger effect = lower value 0.997 | locus YJR066W, strain TOR1, stronger effect = lower value 0.85 | locus YJR075W, strain HOC1, stronger effect = lower value 0.968 | locus YKL009W, strain mrt4, stronger effect = lower value 0.925 | locus YKL085W, strain MDH1 (second series), stronger effect = lower value 1.05 | locus YKL085W, strain MDH1, stronger effect = lower value 1.05 | locus YKL190W, strain CNB1, stronger effect = lower value 0.998 | locus YKR026C, strain gcn3, stronger effect = lower value 1.04 | locus YKR091W, strain srl3, stronger effect = lower value 1.01 | locus YLL041C, strain sdh2, stronger effect = lower value 1.01 | locus YLR039C, strain RIC1, stronger effect = lower value 0.707 | locus YLR058C, strain SHM2, stronger effect = lower value 1.02 | locus YLR102C, strain apc9, stronger effect = lower value 1.06 | locus YLR258W, strain gsy2, stronger effect = lower value 0.94 | locus YLR262C, strain YPT6, stronger effect = lower value 0.711 | locus YLR330W, strain CHS5, stronger effect = lower value 1.03 | locus YLR342W, strain FKS1 (second series), stronger effect = lower value 0.871 | locus YLR357W, strain rsc2, stronger effect = lower value 0.976 | locus YLR371W, strain rom2, stronger effect = lower value 1.01 | locus YLR418C, strain cdc73, stronger effect = lower value 1.02 | locus YML016C, strain PPZ1, stronger effect = lower value 1.03 | locus YML124C, strain tub3, stronger effect = lower value 1.05 | locus YMR125W, strain sto1, stronger effect = lower value 0.982 | locus YMR129W, stronger effect = lower value 0.941 | locus YMR205C, strain PFK2, stronger effect = lower value 0.975 | locus YMR223W, strain ubp8, stronger effect = lower value 0.91 | locus YMR263W, strain SAP30, stronger effect = lower value 0.954 and 1.02 | locus YNL067W, strain RPL9B, stronger effect = lower value 0.976 | locus YNL128W, strain TEP1, stronger effect = lower value 1.07 | locus YNL175C, strain NOP13, stronger effect = lower value 1.07 | locus YNL197C, strain WHI3, stronger effect = lower value 1.06 | locus YNL233W, strain BNI4, stronger effect = lower value 0.966 | locus YNL271C, strain bni1, stronger effect = lower value 0.944 | locus YNL298W, strain CLA4, stronger effect = lower value 0.989 | locus YNL307C, strain MCK1, stronger effect = lower value 1.08 | locus YNL322C, strain KRE1 (second series), stronger effect = lower value 0.933 | locus YNL322C, strain KRE1, stronger effect = lower value 1.01 | locus YOL012C, strain htz1 0.838 | locus YOL147C, strain pex11, stronger effect = lower value 1.07 | locus YOR061W, strain CKA2, stronger effect = lower value 1.01 | locus YOR069W, strain VPS5, stronger effect = lower value 1.02 | locus YOR083W, strain WHI5 (second series), stronger effect = lower value 1 | locus YOR136W, strain idh2, stronger effect = lower value 1.01 | locus YOR144C, strain elg1, stronger effect = lower value 0.984 | locus YOR231W, strain MKK1, stronger effect = lower value 0.927 | locus YOR265W, strain rbl2, stronger effect = lower value 0.932 | locus YOR316C, strain cot1, stronger effect = lower value 1.06 | locus YPL078C, strain atp4, stronger effect = lower value 0.974 | locus YPL106C, strain sse1, stronger effect = lower value 1.07 | locus YPL240C, strain hsp82, stronger effect = lower value 1.03 | locus YPL241C, strain CIN2, stronger effect = lower value 1.04 | locus YPL256C, strain CLN2, stronger effect = lower value 0.959 | locus YPR119W, strain clb2, stronger effect = lower value 1.05 | locus YPR141C, strain kar3, stronger effect = lower value 1.05 | locus YPR163C, strain tif3, stronger effect = lower value 1.03 | locus YPR167C, strain met16, stronger effect = lower value 0.993 | strain wtn01, stronger effect = lower value 0.963
0.968 (inactive) and 0.9 (active): locus YAL013W, strain DEP1, stronger effect = lower value
